Shown are actives, neighbours in structure and some others; about 3.2% of the full set was active somewhere.
PAX8 reporter – inhibitors of PAX8-driven TPO luciferase reporter, primary screen, RMG-I cells, single concentration | inhibition, % at 12.6 µM | hit rate 1.2% among 360,000 | SteadyGlo, 24 h;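 active means mean replicate inhibition at least 60% with every replicate also reaching 60%; inconclusive means only one of the two criteria is met; inactive means mean below 60% and not all replicates reaching 60%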;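 further: luciferase light reporting Pax8 driven TPO promoter activity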
EWS-Fli block – EWS/Fli-driven NR0B1 reporter inhibitors, primary screen, A673 cells, NR0B1 luciferase, luminescence, MLPCN library | viability-normalised | inhibition, % at 12.6 µM | hit rate 0.67% among 350,000;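 active means mean inhibition of at least 50% after viability correction, with every replicate also passing that limit; inconclusive means mean reaches 50% but only one of two replicates passes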;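 further: firefly luciferase signal divided by Alamar Blue viability fluorescence both relative to DMSO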
LMP1 NFkB inh – EBV LMP1-driven NF-kappaB luciferase reporter inhibitors, primary screen, cell-based, luminescence, single point; hit rate 0.69% among 350,000; LMP1-induced NF-kappaB luciferase reporter cells; inhibition, % at 12.5 µM; AID 504558, 2011; in the data active means inhibition above about 41%; inconclusive means no clear call, values can overlap the other calls
TROY signal inh – inhibitors of TROY-driven NF-kB signaling, primary screen, Q293 LMP1-TROYcd cells, NF-kB luciferase, uHTS; Q293 LMP1-TROYcd NF-kB luciferase reporter, 4 h; inhibition, % at 10 µM; hit rate 0.98% among 360,000; AID 1347056, 2019;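 active means compounds whose plate-normalised and pattern-corrected inhibition of the luciferase reporter signal at the single screening dose is 50% or more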
LGR2 inh – inhibitors of bursicon-induced LGR2 CRE-luciferase signal, primary screen, cell-based, HEK293, CRE-luciferase reporter, bursicon stimulation. bursicon-stimulated, 4 h. inhibition, % at 9.99 µM. hit rate 0.35% among 380,000. AID 720647, 2013;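 active means drop in luminescence signal, shown as inhibition above about 50% in the replicate tests, limit read from the data, passing the limit was not always enough; inconclusive means probably only some replicates passing the limit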;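 further: agonist challenge used bursicon conditioned medium at about half maximal strength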
TWEAK Fn14 block – inhibitors of TWEAK-Fn14 signaling, primary screen, luciferase reporter cells, uHTS; TWEAK-stimulated Fn14 reporter cells, luciferase luminescence, 8 h; inhibition, % at 10 µM; hit rate 2% among 360,000; in the data active means inhibition above about 50%
Each line names hits and unclear results; the compound was inactive in the other large screens.

C[C@H](CO)N1C[C@H](C)[C@H](CN(C)Cc2ccncc2)Oc2ccc(NC(=O)NC3CCCCC3)cc2CC1=O	none (no result: LMP1 NFkB inh, TROY signal inh, TWEAK Fn14 block)
C[C@@H]1CN([C@@H](C)CO)C(=O)c2cc(NC(=O)Nc3ccc(F)cc3)ccc2O[C@@H](C)CCCCO[C@@H]1CN(C)C(=O)C1CCCCC1	none (no result: LMP1 NFkB inh, TROY signal inh, TWEAK Fn14 block)
Oc1ccc(Cl)c2cccnc12	none
Cc1ccc2nc3cc([N+](=O)[O-])cc([N+](=O)[O-])c3cc2c1	EWS-Fli block 61, TROY signal inh 52, LGR2 inh inconclusive, TWEAK Fn14 block 87
Cc1cc(OCC(O)CNC(C)c2ccccc2)ccc1C(C)C (configuration not stated)	LGR2 inh 66.2
C[C@@H]1CN([C@@H](C)CO)C(=O)c2cccc(NC(=O)NC3CCCCC3)c2O[C@@H]1CN(C)C(=O)Nc1ccc(F)cc1	none (no result: LMP1 NFkB inh, TROY signal inh, TWEAK Fn14 block)
C[C@H](CO)N1C[C@H](C)[C@H](CN(C)S(=O)(=O)c2cccs2)OCCCC[C@H](C)Oc2ccc(NC(=O)CCC(F)(F)F)cc2C1=O	none (no result: LMP1 NFkB inh, TROY signal inh, TWEAK Fn14 block)
C[C@@H]1CN([C@H](C)CO)C(=O)c2cc(NC(=O)NC3CCCCC3)ccc2O[C@@H](C)CCCCO[C@H]1CN(C)S(=O)(=O)c1cccs1	none (no result: LMP1 NFkB inh, TROY signal inh, TWEAK Fn14 block)
CC1CCCN(C(=O)c2ccc(S(=O)(=O)N3CCC(c4nc5ccccc5s4)CC3)cc2)C1 (configuration not stated)	TROY signal inh 51.9, TWEAK Fn14 block 56.7 (no result: PAX8 reporter, EWS-Fli block, LGR2 inh)
CCCC(=O)NC(c1ccc(Cl)cc1)c1ccc2cccnc2c1O (configuration not stated)	PAX8 reporter 85.3, LMP1 NFkB inh inconclusive
CC1CCN(CC2C(=O)O[C@@H]3C[C@@]4(C)CCC[C@H](C)C4=C[C@H]23)CC(C)(C)C1 (some centres not stated)	PAX8 reporter inconclusive, TWEAK Fn14 block 55.1
O=C(c1ccc2c(=O)n(Cc3ccc(Cl)cc3)c(=S)[nH]c2c1)N1CCOCC1	TWEAK Fn14 block 75.0 (no result: EWS-Fli block)
C[C@@H]1CC[C@]2(C(=O)O)CC[C@]3(C)C(=CCC4[C@]56CC[C@@](O)(OC5)C(C)(C)C6CC[C@]43C)C2[C@H]1C (some centres not stated)	TROY signal inh 63 (no result: PAX8 reporter, EWS-Fli block, LGR2 inh)
CN1C(=O)c2cc(NC(=O)c3ccc(Cl)cc3)ccc2OC[C@H]2O[C@@H](CC(=O)NCc3cccc(F)c3)CC[C@@H]21	none (no result: LMP1 NFkB inh, TROY signal inh, TWEAK Fn14 block)
COc1cccc(/C=N/n2c(C3CCCCC3)n[nH]c2=S)c1	TWEAK Fn14 block 52.2
CC(Nc1c([N+](=O)[O-])c(=O)oc2ccccc12)C(Cl)c1ccccc1 (configuration not stated)	TWEAK Fn14 block 50 (no result: PAX8 reporter, EWS-Fli block)
COc1ccc2c(C)cc(=O)oc2c1	none
Cc1cc(C)cc(OCC(O)CN2CCC(CN3C(=O)c4cccc5cccc(c45)C3=O)CC2)c1 (configuration not stated)	PAX8 reporter 67.4
Cc1csc(NC(=O)CSc2nsc(SCC(=O)Nc3nc(C)cs3)c2C#N)n1	TROY signal inh 56.9 (no result: PAX8 reporter, EWS-Fli block, LGR2 inh)
Cc1ccc2sc(NC(=O)CSc3nc(C)cc(C)c3C#N)nc2c1	none (no result: PAX8 reporter, EWS-Fli block, LGR2 inh)
Cc1ccc(NC(=O)CSc2nsc(SCC(=O)Nc3ccc(C)cc3C)c2C#N)c(C)c1	none
COc1cccc(/C=C2\SC(=S)N(CCCC(=O)NC3=NCCS3)C2=O)c1	none (no result: PAX8 reporter, EWS-Fli block)
CCc1nnc(NC(=O)c2ccc(OC)cc2OC)s1	TWEAK Fn14 block 74 (no result: PAX8 reporter, EWS-Fli block, LGR2 inh)
Oc1ccc(Cl)cc1Nc1nc(NCC2CCCO2)c2ccccc2n1 (configuration not stated)	TROY signal inh 51, TWEAK Fn14 block 72
Cc1ccc(-c2cc3nc(-c4ccccc4)cc(N)n3n2)cc1	none (no result: EWS-Fli block, LGR2 inh)
CCCOc1ccc(N)cc1N	LMP1 NFkB inh 54 (no result: PAX8 reporter, EWS-Fli block, LGR2 inh)
Cc1nn(C)c(C(=O)Nc2ccc(S(=O)(=O)NC34CC5CC(CC(C5)C3)C4)cc2)c1Br	TROY signal inh 51 (no result: PAX8 reporter, EWS-Fli block, LGR2 inh)
COc1cc(/C=C/C(=O)OCC(=O)NC(C)c2ccccc2)cc(OC)c1OC (configuration not stated)	TWEAK Fn14 block 56.8
Cc1ccc(S(=O)(=O)Nc2ccc3c(c2)C(=O)N([C@@H](C)CO)C[C@H](C)[C@@H](CN(C)C(=O)c2ccncc2)OCCCC[C@@H](C)O3)cc1	none (no result: LMP1 NFkB inh, TROY signal inh, TWEAK Fn14 block)
O=C(O)Cc1c[nH]c2ccccc12	none (no result: PAX8 reporter)
O=C1CN(S(=O)(=O)c2ccccc2)C[C@@H]2[C@H](c3ccc(C#Cc4ccccc4)cc3)[C@H](CO)N12	none (no result: PAX8 reporter, EWS-Fli block, LMP1 NFkB inh, TROY signal inh, TWEAK Fn14 block)
C=CC[n+]1ccc(/C=C2\C=Cc3cc(C)ccc3N2CC)c2ccccc21	LMP1 NFkB inh 56, TROY signal inh 50 (no result: PAX8 reporter, EWS-Fli block, LGR2 inh)
O=C(O)c1ncc(-c2ccccc2)cn1	none (no result: PAX8 reporter, EWS-Fli block, LGR2 inh)
CN1CC(=O)N2C(c3ccc(Cl)cc3)c3[nH]c4ccccc4c3C[C@H]2C1=O (some centres not stated)	PAX8 reporter 103.4
COc1ccc(NC(=O)Nc2ccc3c(c2)CC(=O)N([C@H](C)CO)C[C@@H](C)[C@@H](CN(C)S(=O)(=O)c2ccccc2)O3)cc1	none (no result: PAX8 reporter, LMP1 NFkB inh, TROY signal inh, TWEAK Fn14 block)
COc1cc2nc(NC(=O)c3ccccc3)sc(=O)c2cc1OC	TWEAK Fn14 block 72
CCCCC1Cc2[nH]c(=S)[nH]c(=O)c2C(c2ccc3ccccc3c2)O1 (configuration not stated)	none (no result: LMP1 NFkB inh)
COc1cccc(C(c2c(NC(=O)c3ccco3)sc(C)c2C)N2CCOCC2)c1 (configuration not stated)	TWEAK Fn14 block 81.6
O=S(=O)(Nc1ccc(O)c(Sc2nc3ccccc3s2)c1)c1cccc2ccccc12	TROY signal inh 67, TWEAK Fn14 block 50 (no result: EWS-Fli block)
Cn1c(=O)[nH]c(=O)c2c1nc(CN1CCN(c3cccc(Cl)c3)CC1)n2CCCc1ccccc1	none
Cc1ccccc1NC(=O)N1CCCC(c2nc(-c3ccc(F)cc3)no2)C1 (configuration not stated)	none (no result: PAX8 reporter, EWS-Fli block, LGR2 inh)
O=C(C[C@@H]1CC[C@@H]2[C@H](COC[C@H](O)CN2Cc2ccc(Oc3ccccc3)cc2)O1)N1CCOCC1	none (no result: LMP1 NFkB inh, TROY signal inh, TWEAK Fn14 block)
COc1ccc2cc3cc(C(=O)N4CCN(C5CCCCC5)CC4)oc3nc2c1	none (no result: PAX8 reporter, EWS-Fli block, LGR2 inh)
COc1ccc(S(=O)(=O)Nc2ccc3c(c2)C(=O)N([C@@H](C)CO)C[C@H](C)[C@@H](CN(C)C(=O)Nc2ccc(F)cc2)OCCCC[C@@H](C)O3)cc1	none (no result: LMP1 NFkB inh, TROY signal inh, TWEAK Fn14 block)
C[C@@H]1CCCCO[C@@H](CN(C)C(=O)Nc2ccc(F)cc2)[C@@H](C)CN([C@@H](C)CO)C(=O)c2cc(NC(=O)Nc3ccc(F)cc3)ccc2O1	none (no result: LMP1 NFkB inh, TROY signal inh, TWEAK Fn14 block)
NC(=O)c1cccc(-c2cnc3c(Nc4cccc(OC(F)(F)C(F)F)c4)nccn23)c1	TWEAK Fn14 block 72.2 (no result: LMP1 NFkB inh)
COc1ccccc1C#Cc1ccc2c(c1)O[C@@H](CN(C)Cc1ccncc1)[C@@H](C)CN([C@H](C)CO)S2(=O)=O	none (no result: LMP1 NFkB inh, TROY signal inh, TWEAK Fn14 block)
Cc1csc(NC(=O)c2nc3nccc(C)n3n2)n1	none (no result: PAX8 reporter, EWS-Fli block, LGR2 inh)
COc1ccccc1C1=NOC(COc2ccc3c(C)cc(=O)oc3c2)C1 (configuration not stated)	EWS-Fli block 53.4 (no result: LGR2 inh)

Source: PubChem
